About 83,000 compounds went through this panel and 20% of them were active in at least one assay; those are over-represented in the sample as a whole.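 Testing used 96-well plates and a 48-hour single-concentration exposure. Example: -40 means 40% of the starting cells died.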 Calls of active or inactive are those of the source. The calls were made as follows: active = growth percent below 10; inactive = the rest.
Tests used:
Experiment in all cases: NCI-60 one-dose screen, 48 h (100 = growth as untreated, 0 = no growth, -100 = all killed)
Settings in all cases: 10 µM unless noted
SR leukemia = test system: SR leukemia
RPMI-8226 leukemia = test system: RPMI-8226 leukemia
OVCAR-8 ovarian = test system: OVCAR-8 ovarian
OVCAR-5 ovarian = test system: OVCAR-5 ovarian
OVCAR-4 ovarian = test system: OVCAR-4 ovarian
SK-OV-3 ovarian = test system: SK-OV-3 ovarian
IGROV1 ovarian = test system: IGROV1 ovarian
OVCAR-3 ovarian = test system: OVCAR-3 ovarian
HS 578T breast = test system: HS 578T breast
NCI/ADR-RES ovarian = test system: NCI/ADR-RES ovarian

Measured: growth

O=c1c2ccccc2n(C[C@H]2CO2)c2ccccc12
active: SR leukemia 8.95% | RPMI-8226 leukemia 1.45% | OVCAR-8 ovarian 4.1% | OVCAR-5 ovarian -12.7% | OVCAR-4 ovarian 7.68% | SK-OV-3 ovarian -13.5% | IGROV1 ovarian -52.3% | OVCAR-3 ovarian -19.7% | HS 578T breast 6.14% | NCI/ADR-RES ovarian -14.3%

Cc1ccc2c(/C=C/C(=O)c3cc(CN4CCOCC4)c(O)c4nc(C)ccc34)cc(CN3CCOCC3)c(O)c2n1
inactive: OVCAR-8 ovarian 11.1% | HS 578T breast 29.6%
active: SR leukemia 6.56% | RPMI-8226 leukemia 2.37% | OVCAR-5 ovarian 0.618% | OVCAR-4 ovarian -74.3% | SK-OV-3 ovarian -1.75% | IGROV1 ovarian 2.95% | OVCAR-3 ovarian -13.2% | NCI/ADR-RES ovarian 8.34%

CCCCCCCCn1ccc2cc(NC(=O)CN3CCN(c4cc(C)nc(Cl)n4)CC3)ccc21
inactive: SR leukemia 73.3% | RPMI-8226 leukemia 73.5% | OVCAR-8 ovarian 94.9% | OVCAR-5 ovarian 95.2% | OVCAR-4 ovarian 75.2% | SK-OV-3 ovarian 105% | IGROV1 ovarian 72.5% | OVCAR-3 ovarian 108% | HS 578T breast 94.2% | NCI/ADR-RES ovarian 84.8%

Fc1cccc(-c2nc(-c3c[nH]c4ncccc34)cs2)c1
inactive: SR leukemia 84.3% [100 µM] | RPMI-8226 leukemia 68.4% [100 µM] | OVCAR-8 ovarian 45.3% [100 µM] | OVCAR-5 ovarian 74.9% [100 µM] | SK-OV-3 ovarian 55.9% [100 µM] | IGROV1 ovarian 81.5% [100 µM] | OVCAR-3 ovarian 36.1% [100 µM] | HS 578T breast 46.5% [100 µM] | NCI/ADR-RES ovarian 48.1% [100 µM]
active: OVCAR-4 ovarian 9.43% [100 µM]

COC(=O)[C@]1(C)CCC[C@]2(C)[C@H]3C[C@@H]4[C@H]5[C@@H]6CC/C(=N\OCC/C(N)=N/O)[C@H]5[C@@]3(CC[C@H]21)CC4(C(C)C)O6
active: SR leukemia 5.07%
inactive: RPMI-8226 leukemia 39.1% | OVCAR-8 ovarian 73.2% | OVCAR-5 ovarian 93.3% | OVCAR-4 ovarian 51.6% | SK-OV-3 ovarian 89.9% | IGROV1 ovarian 63.4% | OVCAR-3 ovarian 53.1% | HS 578T breast 66.3% | NCI/ADR-RES ovarian 32.1%

CN1CCOCCN(C)Cc2ccc3ccc(cc3c2)CN(C)CCOCCN(C)Cc2ccc3ccc(cc3c2)C1
inactive: RPMI-8226 leukemia 36.7% | OVCAR-8 ovarian 103% | OVCAR-5 ovarian 134% | OVCAR-4 ovarian 78.4% | SK-OV-3 ovarian 146% | IGROV1 ovarian 74.8% | OVCAR-3 ovarian 75.6% | HS 578T breast 90.6% | NCI/ADR-RES ovarian 83.5%
active: SR leukemia 9.14%

C=CCn1cc(-c2nc3ccccc3s2)c2cc(-c3ccc4c5c(cccc35)C(=O)N(CCO)C4=O)ccc21
inactive: SR leukemia 104% | RPMI-8226 leukemia 99.3% | OVCAR-8 ovarian 91.2% | OVCAR-5 ovarian 92.9% | OVCAR-4 ovarian 99.6% | SK-OV-3 ovarian 107% | IGROV1 ovarian 77.7% | OVCAR-3 ovarian 105% | HS 578T breast 104% | NCI/ADR-RES ovarian 98.3%

Cc1ccccc1N1CCN(C(=S)c2ccccc2)CC1
inactive: SR leukemia 104% | RPMI-8226 leukemia 115% | OVCAR-8 ovarian 96.4% | OVCAR-5 ovarian 93.4% | OVCAR-4 ovarian 90.6% | SK-OV-3 ovarian 98.1% | IGROV1 ovarian 57.2% | OVCAR-3 ovarian 108% | HS 578T breast 106% | NCI/ADR-RES ovarian 102%

N#Cc1c(-c2ccccc2)nc2c(c(-c3ccccc3)nn2-c2ccccc2)c1-c1ccc(N2CCCCC2)cc1
inactive: SR leukemia 114% | RPMI-8226 leukemia 107% | OVCAR-8 ovarian 98.4% | OVCAR-5 ovarian 102% | OVCAR-4 ovarian 105% | SK-OV-3 ovarian 104% | IGROV1 ovarian 104% | OVCAR-3 ovarian 111% | HS 578T breast 109% | NCI/ADR-RES ovarian 100%

Cc1cn(C)cn1
inactive: SR leukemia 99.4% | RPMI-8226 leukemia 102% | OVCAR-8 ovarian 106% | OVCAR-5 ovarian 102% | OVCAR-4 ovarian 100% | SK-OV-3 ovarian 120% | IGROV1 ovarian 117% | OVCAR-3 ovarian 108% | HS 578T breast 138% | NCI/ADR-RES ovarian 109%

C[C@@H]1NC(=O)[C@H](Cc2ccccc2)N(Cc2cccnc2)C1=O
inactive: SR leukemia 96.9% | RPMI-8226 leukemia 105% | OVCAR-8 ovarian 102% | OVCAR-5 ovarian 96.7% | OVCAR-4 ovarian 102% | SK-OV-3 ovarian 99.2% | IGROV1 ovarian 107% | OVCAR-3 ovarian 110% | HS 578T breast 94.3% | NCI/ADR-RES ovarian 104%

O=C(O)CCCCCCCCCCN1C(=O)/C(=C2/C(=O)N(CC(=O)O)c3ccc(Br)cc32)SC1=S
inactive: SR leukemia 57.6% | RPMI-8226 leukemia 79.3% | OVCAR-8 ovarian 65.9% | OVCAR-5 ovarian 106% | OVCAR-4 ovarian 95% | SK-OV-3 ovarian 96.6% | IGROV1 ovarian 74.3% | OVCAR-3 ovarian 87.9% | HS 578T breast 85% | NCI/ADR-RES ovarian 96.7%

CCOC(=O)C1=C(c2ccccc2)N=C2N(c3ccccc3)N=C(C(C)=O)N2C1c1ccc(F)cc1 (stereo not given)
inactive: SR leukemia 97.1% | RPMI-8226 leukemia 89.3% | OVCAR-8 ovarian 99.3% | OVCAR-5 ovarian 102% | OVCAR-4 ovarian 97.9% | SK-OV-3 ovarian 107% | IGROV1 ovarian 96.3% | OVCAR-3 ovarian 105% | HS 578T breast 92.1% | NCI/ADR-RES ovarian 109%

COc1ccc(N/N=C/c2cn(-c3ccc(C(=O)O)cc3)nc2-c2cc3ccccc3oc2=O)cc1
inactive: SR leukemia 44.8% | RPMI-8226 leukemia 51.6% | OVCAR-8 ovarian 65.4% | OVCAR-5 ovarian 70.2% | OVCAR-4 ovarian 79% | SK-OV-3 ovarian 99.1% | IGROV1 ovarian 71.5% | OVCAR-3 ovarian 74.1% | HS 578T breast 106% | NCI/ADR-RES ovarian 67.6%

O=C(/C=C/c1ccccc1)c1ccc(-n2cc(CN3CCN(c4cc5c(cc4F)c(=O)c(C(=O)O)cn5C4CC4)CC3)nn2)cc1
inactive: SR leukemia 24.1% | OVCAR-8 ovarian 62% | OVCAR-5 ovarian 92.2% | OVCAR-4 ovarian 89.7% | SK-OV-3 ovarian 80% | IGROV1 ovarian 84% | OVCAR-3 ovarian 91.5% | HS 578T breast 67.4% | NCI/ADR-RES ovarian 87%
active: RPMI-8226 leukemia -0.509%

O=C(NC1CCC(Br)CC1)C1CCCC(S(=O)(=O)NC2CCCCC2)C1 (stereo not given)
inactive: SR leukemia 21.1% [25 µM] | OVCAR-5 ovarian 39.2% [25 µM] | IGROV1 ovarian 27.4% [25 µM] | OVCAR-3 ovarian 14.3% [25 µM] | HS 578T breast 46.1% [25 µM]
active: RPMI-8226 leukemia 2.82% [25 µM] | OVCAR-8 ovarian 7.56% [25 µM] | OVCAR-4 ovarian 4.59% [25 µM] | SK-OV-3 ovarian 1.87% [25 µM] | NCI/ADR-RES ovarian 3.69% [25 µM]

Cc1ccc(OCCOCCOCCOCCOCCOc2ccc(C)n(O)c2=S)c(=S)n1O
inactive: RPMI-8226 leukemia 11.5% | OVCAR-8 ovarian 14.1% | OVCAR-5 ovarian 41.7% | OVCAR-4 ovarian 22.7% | SK-OV-3 ovarian 10.2% | IGROV1 ovarian 15.5% | OVCAR-3 ovarian 29.6% | HS 578T breast 45.8%
active: SR leukemia 4.81% | NCI/ADR-RES ovarian 1.54%

N#Cc1c(-c2ccc(Cl)cc2)nc(NN=Cc2ccc[nH]2)nc1N1CCOCC1
inactive: SR leukemia 31.2% | OVCAR-8 ovarian 85.1% | OVCAR-5 ovarian 99.6% | OVCAR-4 ovarian 72.6% | SK-OV-3 ovarian 84.7% | IGROV1 ovarian 67.9% | OVCAR-3 ovarian 45.6% | HS 578T breast 95% | NCI/ADR-RES ovarian 84.5%
active: RPMI-8226 leukemia 6.36%

C=CCN=c1sc(-c2ccc3ccccc3c2)cn1NC(=O)c1cc2ccc1CCc1ccc(cc1)CC2
inactive: SR leukemia 39.1% | RPMI-8226 leukemia 25.8% | OVCAR-8 ovarian 65.5% | OVCAR-5 ovarian 103% | OVCAR-4 ovarian 33.5% | SK-OV-3 ovarian 82.1% | IGROV1 ovarian 81.3% | OVCAR-3 ovarian 53.2% | HS 578T breast 58.7% | NCI/ADR-RES ovarian 67.2%

Cc1ccc(S(=O)(=O)OCC#CCOS(=O)(=O)c2ccc(C)cc2)cc1
inactive: SR leukemia 10.8% | RPMI-8226 leukemia 20.2% | OVCAR-8 ovarian 34.6% | OVCAR-5 ovarian 112% | OVCAR-4 ovarian 73.4% | SK-OV-3 ovarian 98.3% | OVCAR-3 ovarian 12.4% | HS 578T breast 62.4% | NCI/ADR-RES ovarian 31%
active: IGROV1 ovarian -40.2%

C=C1SC(=Nc2ccccc2Cl)N(C(=O)c2sc3ccccc3c2Cl)C1(C)C
inactive: SR leukemia 65.4% | OVCAR-8 ovarian 61.4% | OVCAR-5 ovarian 92.4% | OVCAR-4 ovarian 29.8% | SK-OV-3 ovarian 58.6% | IGROV1 ovarian 297% | OVCAR-3 ovarian 39.6% | HS 578T breast 73.5% | NCI/ADR-RES ovarian 31.7%
active: RPMI-8226 leukemia 4.32%

Nc1nc(C(=O)N/N=C/c2ccc(F)cc2)nn1-c1ccc(S(N)(=O)=O)cc1
inactive: SR leukemia 98.5% | RPMI-8226 leukemia 91% | OVCAR-8 ovarian 97.5% | OVCAR-5 ovarian 104% | OVCAR-4 ovarian 98.4% | SK-OV-3 ovarian 105% | IGROV1 ovarian 91.5% | OVCAR-3 ovarian 102% | HS 578T breast 101% | NCI/ADR-RES ovarian 98.3%

C#CCOc1cccc(Nc2ncnc3c2ncn3C2CCN(C(=O)CCl)C2)c1 (stereo not given)
inactive: SK-OV-3 ovarian 48.4% | HS 578T breast 14% | NCI/ADR-RES ovarian 15.7%
active: SR leukemia -23.8% | RPMI-8226 leukemia -49.8% | OVCAR-8 ovarian 5.81% | OVCAR-5 ovarian -88.4% | OVCAR-4 ovarian -51.7% | IGROV1 ovarian -58.3% | OVCAR-3 ovarian -90.9%

O=C(c1ccc(Br)cc1)C(Br)C(c1ccc(Cl)cc1)C(c1ccccc1)[N+](=O)[O-] (stereo not given)
inactive: SR leukemia 103% | RPMI-8226 leukemia 92.1% | OVCAR-8 ovarian 95.3% | OVCAR-5 ovarian 108% | OVCAR-4 ovarian 81.4% | SK-OV-3 ovarian 99.4% | IGROV1 ovarian 108% | OVCAR-3 ovarian 94.4% | HS 578T breast 87.1% | NCI/ADR-RES ovarian 95.6%

CCOC(=O)C#Cc1c(C(=O)OCC)nnn1[C@@H]1O[C@H](COC)[C@@H](OC)[C@H]1OC
active: SR leukemia 8.26%
inactive: RPMI-8226 leukemia 62.5% | OVCAR-8 ovarian 104% | OVCAR-5 ovarian 90.1% | OVCAR-4 ovarian 73.5% | SK-OV-3 ovarian 92.6% | IGROV1 ovarian 95.1% | OVCAR-3 ovarian 15.5% | HS 578T breast 97% | NCI/ADR-RES ovarian 109%

Nc1ncnc2c1N=C(c1ccc(Cl)cc1)CC(c1cccc(Nc3ccnc4cc(Cl)ccc34)c1)N2 (stereo not given)
active: SR leukemia -12.6% | RPMI-8226 leukemia -20.5%
inactive: OVCAR-8 ovarian 77.9% | OVCAR-5 ovarian 111% | OVCAR-4 ovarian 70.7% | SK-OV-3 ovarian 80.5% | IGROV1 ovarian 66.7% | OVCAR-3 ovarian 80.6% | HS 578T breast 68.2% | NCI/ADR-RES ovarian 73.1%

— PubChem BioAssay (NCI)
